Our source for the activity score values is PubChem BioAssay AID1814 (Broad Institute, 2009).

Molecules are shown by their SMILES. In all, about 300,000 compounds went through this assay and about 22,000 (7.3%) were called active. Not shown: some 2% with an inconclusive outcome. Rule as the data show it: active = activity score below about -60%; inconclusive = mostly about -28% to -61%; inactive = positive scores. This excerpt belongs to a sample that is enriched for actives.

The experiment is described as follows: Activators working through SNCA 5'UTR binding (MLPCN) (AID 1814). The settings on record: alpha-synuclein 5'UTR reporter, activators screen; active compounds read low; tested at 7.5 µM.
For the compound `Cc1ccc(N=C2NC(=O)/C(=C/C=C/c3ccco3)S2)cc1C`, the activity score was -81.5% (active).

For the compound `NC(=O)CSc1nnc(NC(=O)c2ccc3ccccc3c2)s1`, the activity score was -88.3% (active).

Turning to `Cc1cc(=O)n2[nH]c(-c3cccc(Cl)c3)cc2n1`, the activity score is -79% (active).

In the case of `CCOc1ccc(NC(=O)CCNC(=O)c2ccc(Br)cc2)cc1`, the activity score is -69.9% (active).

With `CN(Cc1ccco1)S(=O)(=O)c1nnc(NC(=O)c2ccccc2)s1`, the activity score was -95.2% (active).

With `Cc1ccc(OCC(=O)Nc2ccc(-c3nnc(-c4ccco4)o3)cc2)cc1`, the activity score was -69.1% (active).

In the case of `Fc1ccc(/C=N/Nc2nc(-c3cccnc3)nc3ccccc23)cc1`, the activity score was -70.9% (active).

`COc1ccc(C2=NN(C(C)=O)C(c3ccccc3)C2)cc1` (configuration not stated): the activity score was -63.9% (active).

As to `O=c1c2c(nc3cc(-c4cccc(Cl)c4)[nH]n13)CCCC2`, the activity score was 18.5% (inactive).

For `Cc1ccc(C)c(NC(CC(=O)c2ccccc2)C(=O)OCC(=O)c2cccs2)c1` (configuration not stated), the activity score was -96.3% (active).

In the case of `Nc1scc(-c2ccncc2)c1Cl`, the activity score was -79.4% (active).

On to `CCOc1ccc(OCc2cccc(C(=O)N(CC)CC)c2)cc1`, for which the activity score was 50.8% (inactive).

Take `COc1ccc2oc(C(=O)NCc3ccco3)c(C)c2c1`: the activity score was -92.6% (active).

As to `COCC1CCCN(Cc2nc(-c3ccc4c(c3)OCO4)no2)C1` (configuration not stated), the activity score was -62.5% (active).

In the case of `OCCCNc1nccc(-c2cc(Nc3cccc(Cl)c3)ncn2)n1`, the activity score is 73.3% (inactive).

As for `Cc1cccc(N2C(=O)C3C(c4ccccc4)OC4(C(=O)c5ccccc5C4=O)C3C2=O)c1` (configuration not stated), the activity score was -66.3% (active).

Take `Cc1ccc(-n2c(C)cc(/C=C(\C#N)C(=O)NCC3CCCO3)c2C)cc1` (configuration not stated): the activity score is -133% (active).

For `CC(C)Cc1cc(C(=O)NCCc2ccccc2)no1`, the activity score is -169% (active).

As for `O=C(NC(Nc1nc2ccc([N+](=O)[O-])cc2s1)(C(F)(F)F)C(F)(F)F)c1ccccc1`, the activity score was 94.1% (inactive).

For `Cc1csc(NC(=O)C2=COCCO2)n1`, the activity score is -132% (active).

As for `Cc1ccc(-c2nc(-c3cccnc3)sc2CC(=O)Nc2ccc(C)c(Cl)c2)cc1`, the activity score was 54.1% (inactive).

Take `O=[N+]([O-])c1ccc2c(c1)Nc1nc3ccccc3nc1N2`: the activity score was -94.2% (active).

As to `CCC(=O)Nc1ccc(C(=O)Nc2cccc(OC)c2)cc1`, the activity score is -74.7% (active).

Take `O=C(NC(=S)NC1CCCCC1)c1ccc(Cl)cc1`: the activity score was -160% (active).

As to `Cc1ccc(NC(=O)OCc2cncs2)cc1`, the activity score was -112% (active).

For `COc1ccc(C(=O)/C=C/c2cccnc2)c(OC)c1`, the activity score is -81.3% (active).

Turning to `O=C(NCCc1ccccc1)c1ccc2c(c1)N(Cc1ccccc1)CCS2`, the activity score is -105% (active).

In the case of `O=C(Nc1ccc2sc3ccccc3c(=O)c2c1)c1ccccc1Cl`, the activity score is -135% (active).

Take `Clc1ccc(Nc2nc(-c3cccs3)cs2)nc1`: the activity score is -244% (active).

Regarding `c1ccc(-c2nccc(-c3ccc(-n4cnc5ccccc54)cc3)n2)nc1`, the activity score was -88% (active).

Take `CCOC(=O)c1ccc(NC(=O)Cc2cccs2)cc1`: the activity score is -126% (active).

Regarding `O=C(Nc1ccc(Cl)c(Cl)c1)N1CC=C(c2ccccc2)CC1`, the activity score is -65.8% (active).

In the case of `CC1CN/C(=C\C(=O)c2ccc(Br)cc2)C(=O)N1` (configuration not stated), the activity score is 62% (inactive).

With `C/C(=N\NC(=O)c1ccc(C)cc1)C1C(=O)c2ccccc2C1=O`, the activity score is -78.5% (active).

On to `CCN1CCN(c2ccc(NC(=O)c3cnccn3)cc2)CC1`, for which the activity score is -97.4% (active).

In the case of `COc1cc(/C=N/Nc2nc3ccccc3s2)ccc1O`, the activity score was -82.9% (active).

With `O=C(NC1CCCCC1)c1ccc(-c2ccc(Cl)cc2)o1`, the activity score is -150% (active).

In the case of `COc1cc(N=Cc2c(O)[nH]c3ccccc23)cc(OC)c1OC`, the activity score was 81% (inactive).

Turning to `Cn1c(CCN2CCCCCC2)nc2cc(NC(=O)Nc3ccccc3)ccc21`, the activity score was -91.9% (active).

Turning to `CCNc1nc(-c2cc3ccccc3o2)cs1`, the activity score is -187% (active).

Regarding `CCOc1cc(/C=C2\SC(N3CCCCC3)=NC2=O)ccc1O`, the activity score was -75.9% (active).

Consider `O=C(NCCc1ccc(F)cc1)c1n[nH]c2ccccc12`, for which the activity score is -150% (active).

Consider `CCc1nonc1NC(=O)c1oc2ccc(Cl)cc2c1C`, for which the activity score is -90.7% (active).

Regarding `Cc1cccc(N=Nc2c(O)[nH]c3ccc(F)cc23)c1`, the activity score was -147% (active).

On to `O=C(CSCc1cccs1)N1CCCC1`, for which the activity score was -80.2% (active).

As to `Cc1cc(N/C=C\C(=O)c2ccc(Cl)c(Cl)c2)no1`, the activity score was -231% (active).

In the case of `CC(=O)c1sc(N/N=C/c2ccc(C(C)C)cc2)nc1C`, the activity score was -149% (active).

Consider `O=c1c2ccccc2ncn1/N=C/c1ccccc1`, for which the activity score was -192% (active).

For `COc1ccc(/C=C2\SC(=O)N(CCC(=O)NC3CCS(=O)(=O)C3)C2=O)cc1` (configuration not stated), the activity score was -71.6% (active).

Regarding `CC1CCC(NC(=O)c2ccc(N3CCCC3=O)cc2)CC1` (configuration not stated), the activity score is -64.3% (active).

`O=C(OCc1ccc(-c2ccccc2)cc1)c1cccc(O)c1`: the activity score was -109% (active).

`O=C(c1cc(-c2ccc(O)cc2)on1)N1CCCc2ccccc21`: the activity score is -95.6% (active).

Regarding `Cc1ccc2nc(-c3ccc(NC(=O)CN(C)S(=O)(=O)c4ccccc4)cc3)sc2c1`, the activity score is -67.2% (active).

On to `CCN(CC)C(=O)C(=O)Nc1cccc(Br)c1`, for which the activity score is -75.5% (active).

For `Cc1csc(NC(=S)Nc2cccc(Cl)c2)n1`, the activity score was -193% (active).

Turning to `COC(=O)c1ccc(NCC(=O)c2ccccc2)cc1`, the activity score was -123% (active).

Take `CC(C)Cc1cc(C(=O)Nc2cc(Br)ccc2O)no1`: the activity score was -135% (active).

Consider `CC(C)c1ccc(NC(=O)NC2CCCCC2)cc1`, for which the activity score is -244% (active).

On to `N#Cc1ccc(C2N=C(c3ccccc3)NO2)cc1` (configuration not stated), for which the activity score is -107% (active).

On to `O=C(Nc1ccn(Cc2ccccc2)n1)c1cccc(F)c1`, for which the activity score is -95.8% (active).

`CCn1c2ccccc2c2cc(NC(=O)C/C(C)=N/NC(=O)c3ccccc3N)ccc21`: the activity score was -110% (active).

Turning to `COc1ccc(Cc2nnc(N/N=C/c3ccccc3O)[nH]c2=O)cc1OC`, the activity score is 91.4% (inactive).

On to `COc1ccccc1/C=N/Nc1nc(C)c(C(C)=O)s1`, for which the activity score is -154% (active).

Consider `COc1ccc(-n2nc(C(=O)NCC(=O)N3CCN(c4ccccc4OC)CC3)c3ccccc3c2=O)c(OC)c1`, for which the activity score is -64% (active).

`O=C(NCCSc1ccccc1)c1ccco1`: the activity score was -162% (active).

In the case of `N#Cc1nc(Cc2ccccc2)oc1NCCc1ccccc1`, the activity score is -147% (active).

Regarding `CN1C2CCC1/C(=C\c1ccccc1Cl)C(=O)/C2=C\c1ccccc1Cl`, the activity score is -89% (active).
